# Gal4-VP16 FLuc – VP16 counterscreen qHTS for inhibitors of ROR gamma transcriptional activity. Potency, µM (top dose mostly 53.6 µM), hits mostly inhibitors. Drosophila S2 Gal4-VP16 UAS-luciferase, luminescence, 20 h. hit rate 3.5% among 310,000. AID 2546, 2010;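 further: Gal4-VP16 expression switched on by copper sulfate through the metallothionein promoter; nearly all actives have a fitted effect of over 50% in size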
# LDHA inh – qHTS assay for inhibitors of human lactate dehydrogenase; purified LDHA, NADH/diaphorase-resazurin fluorescence; active compounds read low; activity change, % (values are at about 110 or 230 µM); hit rate 0.15% among 480,000; AID 1347041, 2019; in the data active means activity change below about -30%; inconclusive means mostly about -25% to -30%
#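 Enzyme activity of human lactate dehydrogenase 5 (2 nM; 0.06 mM NADH, 0.2 mM pyruvate, 5 min, RT) is measured via a resazurin/diaphorase fluorescence readout of residual NADH.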
# TDP1 cell CPT – qHTS for Inhibitors of human tyrosyl-DNA phosphodiesterase 1 (TDP1): qHTS in cells in presence of CPT; Potency, µM (series often up to 46.2 µM), usual class: inhibitors; chicken DT40 Tdp1-/-;hTDP1 cells + 20 nM CPT, ATP luminescence, 48 h; hit rate 12% among 420,000; AID 686979, 2013; further: nearly all actives have a fitted effect of over 55% in size
#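 Cell growth measured by CellTiter-Glo luminescence after a minimum 48 h, 37 C compound exposure with 20 nM CPT in Tdp1-knockout DT40 cells stably expressing hTDP1, seeded 400/well; qHTS titration format.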
# IL1B secr inh – qHTS for Inhibitors of Inflammasome Signaling: IL-1-beta AlphaLISA Primary Screen; THP-1 LPS/ATP IL-1B secretion, AlphaLISA, 16 h; active compounds read low; activity change, % at 57.5 µM; hit rate 4.7% among 360,000; in the data active means activity change below about -50%; inconclusive means mostly about -30% to -49%
#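 THP-1 cells pretreated 1 hr with compounds (up to 57.5 uM final), then stimulated with LPS (250 ng/mL final) plus ATP (1.25 mM final); secreted IL-1B measured by AlphaLISA after 16 hr, decreased signal indicating inhibition.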
# DT40 TDP1 no CPT – qHTS for Inhibitors of human tyrosyl-DNA phosphodiesterase 1 (TDP1): qHTS in cells in absence of CPT; Potency, µM (top dose mostly 46.2 µM), actives largely listed as inhibitors; hit rate 15% among 420,000; DT40 Tdp1-/- hTDP1 cells, no CPT, ATP luminescence, 48 h; further: nearly all actives have a fitted effect of over 55% in size
#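 A cellular qHTS used chicken DT40 cells lacking endogenous Tdp1 but carrying stably transfected human TDP1. Compounds were applied without camptothecin, and cell growth kinetics were judged by ATP-dependent luminescence after ≥48 hr.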
# RORgamma inh – qHTS for inhibitors of ROR gamma transcriptional activity. Nuclear receptor ROR-gamma (Mus musculus), P51450. Drosophila S2 Gal4-RORgamma UAS-luciferase reporter, 20 h. Potency, µM (titrated, usually from 53.6 µM), hits mostly inhibitors. hit rate 5.4% among 310,000. AID 2551, 2010; further: nearly all actives have a fitted effect of over 60% in size
# Target sequence (P51450 whole entry, looked up, the tested form may be a part): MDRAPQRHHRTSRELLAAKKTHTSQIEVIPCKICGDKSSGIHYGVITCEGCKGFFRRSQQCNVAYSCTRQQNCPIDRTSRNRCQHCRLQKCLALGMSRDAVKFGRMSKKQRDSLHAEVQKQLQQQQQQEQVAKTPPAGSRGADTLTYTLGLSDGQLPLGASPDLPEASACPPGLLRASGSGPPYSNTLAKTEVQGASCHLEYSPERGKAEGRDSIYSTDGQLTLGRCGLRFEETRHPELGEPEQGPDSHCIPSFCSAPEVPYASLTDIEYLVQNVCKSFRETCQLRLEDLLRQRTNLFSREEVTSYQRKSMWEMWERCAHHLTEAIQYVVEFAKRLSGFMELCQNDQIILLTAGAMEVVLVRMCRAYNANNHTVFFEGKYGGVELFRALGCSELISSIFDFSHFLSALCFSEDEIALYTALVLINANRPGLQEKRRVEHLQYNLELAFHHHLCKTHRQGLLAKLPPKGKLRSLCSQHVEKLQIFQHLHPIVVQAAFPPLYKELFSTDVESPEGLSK
#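 In this cell-based reporter format, copper sulfate (700 uM final) drives Gal4–ROR gamma fusion expression from a metallothionein promoter in Drosophila Schneider cells; compounds preincubated 1 hr, reporter read after 20 hr at ambient temperature.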
# Hits are given with their value; - = inactive; ? = inconclusive; . = no result given. In the library only some 18% were active in any assay of this set; here they are far more common. Unless noted, the call rests on the fitted dose curve; in most records, active means well fitted curve in the direction sought with a large enough effect; inconclusive means small, poorly fitted or top-dose-only effect, or another doubt; inactive means no such curve, though single readings can be large; an effect the other way counts as inactive or inconclusive.
SMILES,Gal4-VP16 FLuc,LDHA inh,TDP1 cell CPT,IL1B secr inh,DT40 TDP1 no CPT,RORgamma inh
O=C1NC2(CCCCCC2)C(=O)N1Cc1ccc(F)cc1Cl,-,-,-,-,-,-
COc1ccc(C(C(=O)NC(C)(C)C)n2c(-c3ccc(-c4ccccc4)cc3)nc3ccccc32)cc1 (stereo not drawn),.,-,?,-,13µM,.
COc1ccc(-c2cc(C(F)(F)F)n3nc(C(=O)N4CCCCC4)cc3n2)cc1,-,-,16.4µM,-53.1,23.1µM,-
CN(Cc1ccco1)c1nc(-c2ccoc2)nc2ccccc12,-,.,?,.,-,-
OCC1(CCOc2ccccc2)CCN(Cc2ccccc2OC(F)F)CC1,-,-,-,-79.2,?,-
Cc1ccnc(Sc2ccc([N+](=O)[O-])cn2)n1,-,-,-,-,-,-
NNC(=O)CSc1cccc2cccnc12,-,-,-,-,-,-
CCCCNC(=S)NNC(=O)c1csc(C(C)C)c1,?,-,?,-,?,7.9µM
CC1=CC(C)(C)Nc2ccc(OC(=O)C(C)N3C(=O)c4ccccc4C3=O)cc21 (stereo not drawn),11.2µM,-,2.06µM,-,2.59µM,?
CC1CN(c2ccc([N+](=O)[O-])c(NCCOc3ccccc3)c2)CCN1 (stereo not drawn),-,-,?,-62,?,-
C=CCNc1nc(-c2sc(NC(C)=O)nc2C)cs1,-,-,10µM,-58,16µM,?
CCC(=O)N1CCN(c2oc(/C=C/c3ccccc3)nc2C#N)CC1,.,-,.,.,.,.
Cc1cc(Cl)ccc1C(O)c1ncc(-c2ccccc2Cl)[nH]1 (stereo not drawn),.,-,20.6µM,-,?,.
CCCOc1ccccc1C1NC(=O)NC(C)=C1C(=O)OCc1ccccc1 (stereo not drawn),?,-,23µM,-71,?,-
COC(=O)c1ccc(C(=O)NCC2(c3ccccc3)CC2)cc1,.,-,.,.,.,.
CCSCc1ccc(C(=O)O)cc1,.,-,.,.,.,.
CC(C)c1ccc(NC(=O)Nc2nc(C(N)C(C)C)cs2)cc1 (stereo not drawn),.,-,14.6µM,-63.3,16.4µM,.
O=C(O)COc1ccc(/C=C2/NC(=O)NC2=O)cc1I,.,-,.,.,.,.
Clc1cccc(CNc2n[nH]c(-c3ccco3)n2)c1,.,-,.,.,.,.
CCOC(=O)c1cc2c(=O)n3ccccc3nc2n(CC2CCCO2)c1=NC(=O)c1ccc(OC)cc1OC (stereo not drawn),.,-,?,.,16µM,.
C=C1CCC[C@]2(C)C[C@H]3OC(=O)C(CN(Cc4ccc(OC)c(OC)c4)CC(C)O)[C@H]3CC12 (stereo partly drawn),-,-,?,-98,18µM,-
COc1ccc(N(C(=O)c2ccc(OC)c(OC)c2)S(=O)(=O)c2ccc(Cl)cc2)cc1,.,-,25.9µM,.,20.6µM,.
CCOC(=O)N/N=C\c1ccc(C)s1,?,-,-,?,-,-
CSCC(=O)NCCc1cccs1,.,-,.,.,.,.
O=C(OCC(=O)N1CCCCC1)c1ccccc1-c1nc2ccccc2s1,.,-,.,.,.,.
SMILES,Gal4-VP16 FLuc,LDHA inh,TDP1 cell CPT,IL1B secr inh,DT40 TDP1 no CPT,RORgamma inh
Cc1ccc(OCc2nnc(SCc3ccc(C#N)cc3)n2-c2ccc(C)cc2)cc1,-,-,?,-,16µM,-
Cc1ccc(CNC(=O)c2scnc2C)s1,.,-,.,.,.,.
COc1ccc(-c2cc3nc(C)c(CCC(=O)Nc4ccc5c(c4)OCO5)c(C)n3n2)c(OC)c1,.,-,.,.,.,.
COc1ccc(N2CCN(C(=O)C3CCN(S(=O)(=O)c4cccc5nonc45)CC3)CC2)cc1,.,-,?,.,16µM,.
CN1C(C(=O)Nc2ccc(OC(F)(F)F)cc2)=CC(c2cccs2)=NS1(=O)=O,-,-,?,-,3.66µM,-
N#Cc1nc(/C=C/c2ccc(F)cc2)oc1NCc1ccccc1,.,-,.,.,.,.

# High-throughput results: PubChem BioAssay, National Center for Advancing Translational Sciences (NCATS)
